PubChem BioAssay (NCI)
Values joined by “and” are separate entries in the source; they are usually repeats but may differ in a detail not shown here. Identical values can stand only once. This is part of a sample that, as a whole, favours compounds with a hit. Of some 83,000 tested, about 20% had one in any assay.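 Negative percent growth values reflect cell death: -40 means 40% of the cells present at the start died, and -100 means all died.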 Active and inactive are the calls of the source. The calls were made as follows: active = growth percent below 10; inactive = the rest.

Columns and labels:
Test in all cases: NCI-60 one-dose screen, 48 h (100 = growth as untreated, 0 = no growth, -100 = all killed)
SR leukemia = conditions: 10 µM
RPMI-8226 leukemia = conditions: 10 µM
OVCAR-8 ovarian = conditions: 10 µM
OVCAR-5 ovarian = conditions: 10 µM
OVCAR-4 ovarian = conditions: 10 µM
SK-OV-3 ovarian = conditions: 10 µM
IGROV1 ovarian = conditions: 10 µM
OVCAR-3 ovarian = conditions: 10 µM
HS 578T breast = conditions: 10 µM
NCI/ADR-RES ovarian = conditions: 10 µM
T-47D breast = conditions: 10 µM
BT-549 breast = conditions: 10 µM
MDA-MB-435 melanoma = conditions: 10 µM
SW-620 colon = conditions: 10 µM
MCF7 breast = test system: MCF7 breast
HCT-116 colon = conditions: 10 µM
HCC-2998 colon = conditions: 10 µM
KM12 colon = conditions: 10 µM

Measured: growth

O=C(O)C(c1ccccc1)C(O)c1ccccc1 (stereo not drawn)
inactive: SR leukemia 94.6% | RPMI-8226 leukemia 101% | OVCAR-8 ovarian 99.4% | OVCAR-5 ovarian 103% | OVCAR-4 ovarian 120% | SK-OV-3 ovarian 99.9% | IGROV1 ovarian 101% | OVCAR-3 ovarian 116% | HS 578T breast 100% | NCI/ADR-RES ovarian 107% | T-47D breast 94.4% | BT-549 breast 110% | MDA-MB-435 melanoma 105% | SW-620 colon 106% | MCF7 breast; 10 µM unless noted 95.3% | HCT-116 colon 105% | HCC-2998 colon 97.9% | KM12 colon 108%

c1ccc(Sc2ccccc2)cc1
inactive: SR leukemia 82.9% | RPMI-8226 leukemia 99.7% | OVCAR-8 ovarian 102% | OVCAR-5 ovarian 104% | OVCAR-4 ovarian 111% | SK-OV-3 ovarian 104% | IGROV1 ovarian 117% | OVCAR-3 ovarian 106% | HS 578T breast 115% | NCI/ADR-RES ovarian 112% | T-47D breast 99.6% | BT-549 breast 100% | MDA-MB-435 melanoma 99.6% | SW-620 colon 107% | MCF7 breast; 10 µM unless noted 97.6% | HCT-116 colon 110% | HCC-2998 colon 105% | KM12 colon 102%

COc1cc(CN)ccc1O
inactive: SR leukemia 89.5% | RPMI-8226 leukemia 81% | OVCAR-8 ovarian 102% | OVCAR-5 ovarian 95.5% | OVCAR-4 ovarian 108% | SK-OV-3 ovarian 93.8% | IGROV1 ovarian 78.7% | OVCAR-3 ovarian 105% | HS 578T breast 102% | NCI/ADR-RES ovarian 94.2% | T-47D breast 94.5% | BT-549 breast 95% | MDA-MB-435 melanoma 99.5% | SW-620 colon 103% | MCF7 breast; 10 µM unless noted 83.7% | HCT-116 colon 103% | HCC-2998 colon 86.3% | KM12 colon 104%

CN(C)c1ccc2nc3ccc(=N)cc-3sc2c1
inactive: SR leukemia 12% | OVCAR-5 ovarian 80.1% | SK-OV-3 ovarian 95.9% | IGROV1 ovarian 49.4% | HS 578T breast 99.6% | T-47D breast 19.1% | BT-549 breast 51.6% | SW-620 colon 23.5% | MCF7 breast; 10 µM unless noted 23.9% | HCT-116 colon 16.7% | HCC-2998 colon 67.4% | KM12 colon 38%
active: RPMI-8226 leukemia 6.67% | OVCAR-8 ovarian 3.37% | OVCAR-4 ovarian -8.03% | OVCAR-3 ovarian 6.65% | NCI/ADR-RES ovarian 3.53% | MDA-MB-435 melanoma -59.8%

Cc1cc(OCCO)cc(C)c1Cl
inactive: SR leukemia 124% | RPMI-8226 leukemia 102% | OVCAR-8 ovarian 106% | OVCAR-5 ovarian 115% | OVCAR-4 ovarian 122% | SK-OV-3 ovarian 117% | IGROV1 ovarian 113% | OVCAR-3 ovarian 118% | HS 578T breast 104% | NCI/ADR-RES ovarian 108% | T-47D breast 111% | BT-549 breast 116% | SW-620 colon 107% | MCF7 breast; 10 µM unless noted 110% | HCT-116 colon 101% | HCC-2998 colon 102% | KM12 colon 107%

Nc1ccccc1C(=O)Nc1ccc(Cl)cc1Cl
inactive: SR leukemia 50% | RPMI-8226 leukemia 63.9% | OVCAR-8 ovarian 83.1% | OVCAR-5 ovarian 100% | OVCAR-4 ovarian 87.5% | SK-OV-3 ovarian 99.2% | IGROV1 ovarian 35.9% | OVCAR-3 ovarian 93.7% | HS 578T breast 87.4% | NCI/ADR-RES ovarian 90.7% | T-47D breast 88% | BT-549 breast 99.2% | MDA-MB-435 melanoma 107% | SW-620 colon 85.9% | MCF7 breast; 10 µM unless noted 65.5% | HCT-116 colon 59.9% | KM12 colon 91%

S=c1nn[nH]c2ccccc12
inactive: SR leukemia 92.2% | RPMI-8226 leukemia 117% | OVCAR-8 ovarian 103% | OVCAR-5 ovarian 105% | OVCAR-4 ovarian 114% | SK-OV-3 ovarian 99.8% | IGROV1 ovarian 97.7% | OVCAR-3 ovarian 111% | HS 578T breast 109% | NCI/ADR-RES ovarian 105% | T-47D breast 109% | BT-549 breast 106% | MDA-MB-435 melanoma 120% | SW-620 colon 113% | MCF7 breast; 10 µM unless noted 99.2% | HCT-116 colon 103% | KM12 colon 101%

COc1cc2c3cc1Oc1c(OC)c(OC)cc4c1C(Cc1ccc(O)c(c1)Oc1ccc(cc1)CC3N(C)CC2)N(C)CC4 (stereo not drawn)
81.8% (inactive) and -100% (active): MCF7 breast; 100 µM
inactive: OVCAR-4 ovarian 13.5% | SK-OV-3 ovarian 43% | IGROV1 ovarian 13.7% | OVCAR-3 ovarian 18.8% | HS 578T breast 55.3% | BT-549 breast 32.8% | KM12 colon 12.9%
active: SR leukemia -1.66% | RPMI-8226 leukemia -27.4% | OVCAR-8 ovarian 7.71% | OVCAR-5 ovarian -0.193% | NCI/ADR-RES ovarian 0.974% | T-47D breast -64.6% | SW-620 colon -46.8% | MCF7 breast; 10 µM -71% | HCT-116 colon -94.7% | HCC-2998 colon -72.7%

O=C1C=C(Nc2ccc([N+](=O)[O-])cc2)c2ccccc2C1=O
inactive: SR leukemia 23.9% | RPMI-8226 leukemia 18% | OVCAR-8 ovarian 35.1% | OVCAR-5 ovarian 86.9% | OVCAR-4 ovarian 45.3% | SK-OV-3 ovarian 62.3% | IGROV1 ovarian 60.8% | HS 578T breast 47.5% | NCI/ADR-RES ovarian 32.5% | T-47D breast 20% | SW-620 colon 40.4% | MCF7 breast; 10 µM unless noted 26.5% | HCC-2998 colon 72.4% | KM12 colon 32.4%
active: OVCAR-3 ovarian 7.94% | BT-549 breast -1.53% | MDA-MB-435 melanoma -88.2%
